KB-V1 MDR tox – qHTS assay for MDR1-selective chemotherapeutics: Primary screen using the drug-selected MDR subline cells KB-V1 | Potency, µM (highest dose often 46.1 µM), usual class: cytotoxic | 400,000 compounds, 3.4% hits | AID 1347076, 2019 | KB-V1 MDR cells viability, CellTiter-Glo, 72 h; also: % is scaled to controls: 0 for no effect and ±100 for the full control effect; nearly all actives have a fitted effect of over 60% in size
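Cytotoxicity toward P-gp-expressing KB-V1 cells was determined as loss of CellTiter-Glo luminescence after 72 h at 37 degrees C. Compounds were tested in quantitative HTS format across a concentration range, with curves fitted to normalized data.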
SW480 rereplic – A quantitative high throughput screen for small molecules that induce DNA re-replication in SW480 colon adenocarcinoma cells; SW480 DNA re-replication, Hoechst DNA content imaging, 48 h; Potency, µM (titrated, usually from 46.1 µM), for inactives: at the highest dose re-replication activation, usual class: activators; 340,000 compounds, 1.8% hits; also: % of control where 0% means no effect; nearly all actives have a fitted effect of over 55% in size
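Image-based DNA-content assay: after two days of treatment, nuclei were labelled with the DNA dye Hoechst and imaged, and hits were compounds raising the count of nuclei showing high fluorescence intensity.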
KB-3-1 cytotox – qHTS assay for MDR1-selective chemotherapeutics: Primary screen using the parental adenocarcinoma cell KB-3-1 | KB-3-1 viability, CellTiter-Glo ATP luminescence, 72 h | Potency, µM (highest dose often 46.1 µM), hits mostly cytotoxic | 400,000 compounds, 1.4% hits | AID 1347075, 2019; also: % is scaled to controls: 0 for no effect and ±100 for the full control effect; nearly all actives have a fitted effect of over 60% in size
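Luminescent ATP read-out (CellTiter-Glo) measures survival of drug-naive KB-3-1 cells after 72 h compound exposure at 37 °C. Titration series was screened from lowest to highest concentration, with DMSO vehicle plates as background controls.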
RORgamma inh – qHTS for inhibitors of ROR gamma transcriptional activity | Nuclear receptor ROR-gamma (Mus musculus), P51450 | 310,000 compounds, 5.4% hits | Drosophila S2 Gal4-RORgamma UAS-luciferase reporter, 20 h | Potency, µM (series often up to 53.6 µM), without a hit: at the top dose activity change, negative = inhibition, hits mostly inhibitors; also: % is scaled to controls: 0 for no effect and ±100 for the full control effect; nearly all actives have a fitted effect of over 60% in size
Target sequence (P51450 whole entry, looked up, the tested form may be a part): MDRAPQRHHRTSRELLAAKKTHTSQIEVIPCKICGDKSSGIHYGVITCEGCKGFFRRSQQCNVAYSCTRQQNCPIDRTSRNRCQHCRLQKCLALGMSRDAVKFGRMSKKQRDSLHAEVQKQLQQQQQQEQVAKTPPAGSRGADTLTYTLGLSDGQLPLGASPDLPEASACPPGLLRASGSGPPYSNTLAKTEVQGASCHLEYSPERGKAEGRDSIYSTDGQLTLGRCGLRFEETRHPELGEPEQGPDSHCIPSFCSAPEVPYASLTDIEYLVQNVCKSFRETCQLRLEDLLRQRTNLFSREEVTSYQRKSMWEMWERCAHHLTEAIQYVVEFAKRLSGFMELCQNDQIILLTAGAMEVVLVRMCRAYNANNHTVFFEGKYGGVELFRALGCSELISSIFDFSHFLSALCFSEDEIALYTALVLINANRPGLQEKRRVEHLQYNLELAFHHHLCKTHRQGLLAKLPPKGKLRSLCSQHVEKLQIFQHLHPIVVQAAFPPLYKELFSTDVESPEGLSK
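Schneider cells (Drosophila), stable Gal4 DBD–ROR gamma + UAS-luc; 1 hr cmpd preincubation; Cu2+ induction 700 uM final; 20 hr ambient; luminescence.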
VP16 counter – VP16 counterscreen qHTS for inhibitors of ROR gamma transcriptional activity; Drosophila S2 Gal4-VP16 UAS-luciferase, luminescence, 20 h; Potency, µM (doses to about 53.6 µM), without a hit: at the highest dose activity, negative = inhibition, actives largely listed as inhibitors; 310,000 compounds, 3.5% hits; AID 2546, 2010;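 also: Gal4-VP16 expression switched on by copper sulfate through the metallothionein promoter; % is scaled to controls: 0 for no effect and ±100 for the full control effect; nearly all actives have a fitted effect of over 50% in size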
MCF10A rerep – A quantitative high throughput screen for small molecules that induce DNA re-replication in MCF 10a normal breast cells | MCF 10A DNA re-replication, Hoechst nuclear intensity, 48 h | Potency, µM (top dose mostly 46.1 µM), for the others: top-dose activity, positive = re-replication, actives largely listed as activators | 350,000 compounds, 2.9% hits | AID 624296, 2012; also: % of control where 0% means no effect; nearly all actives have a fitted effect of over 50% in size
An asterisk follows results filed as active; i = inactive; ? = inconclusive; / = no result given; ! = not confirmed by another sample; [ ] = another dose, or the depositor's remark. Compounds with a hit are over-represented: about 10% of the library has one in this group of screens. Calls follow the shape of the dose curve; as a rule, active = well fitted curve in the direction sought with a large enough effect; inconclusive = small, poorly fitted or top-dose-only effect, or another doubt; inactive = no such curve, though single readings can be large; an effect the other way counts as inactive or inconclusive. Potency is read from the fitted curve at half-maximal effect.

SMILES	KB-V1 MDR tox	SW480 rereplic	KB-3-1 cytotox	RORgamma inh	VP16 counter	MCF10A rerep
COc1cccc(CNc2nc3cc(-c4ccccc4)sc3c(=O)n2C)c1	2.3µM*	/	7.3µM*	/	/	/
COc1cccc(-c2nccc(NCc3ccccc3)n2)c1	/	/	/	-2%	-2%	/
Nc1nc(NCc2ccc(Cl)c(Cl)c2)c2[nH]cnc2n1	i	/	i	/	/	/
COc1ccc(CNc2nc(-c3ccc4c(c3)OCO4)nc3ccccc23)c(OC)c1	/	/	/	13%	0%	/
COc1cccc(-c2coc3cc4oc(=O)c(CCC(=O)O)c(C)c4cc23)c1	?	1%	i	-9%	13µM*	20%
O=c1c(-c2cccc(Cl)c2)nc2cncnc2n1Cc1ccccc1Cl	/	/	/	-20%	0%	/
Cc1ccc(NC(=O)C(c2ccccc2)N(C)C)cc1Cl (stereo unspecified)	i	0%	i	18µM*	?	4%
CCn1c(SCc2nc(-c3ccccc3)no2)nnc1-c1cccs1	i	-1%	i	29%	-4%	8%
Cc1ccccc1-n1c(SCC(=O)N/N=C/c2c(C)nn(-c3ccccc3)c2C)nc2ccccc2c1=O	5.8µM*	-26%	i	30%[10 µM]	-18%	?
CC(C)c1ccc(OCc2ccc(C(=O)O)o2)cc1	?	2%	i	2.8µM*	?	14%
O=C(Nc1ccc(-c2csc(Nc3ccccc3)n2)cc1)c1cc([N+](=O)[O-])cc(C(F)(F)F)c1	?	14%	15µM*	?	-8%	29%
CCC(CC)NC(=O)c1oc2ccccc2c1COc1ccccc1	?	/	i	?	28µM*	29%
CCOC(=O)N1CCN(C(=O)CSCc2ccc(C)cc2)CC1	i	0.18µM*	i	?	-2%	-2%
CCNc1ncc2nc(-c3ccccc3)c(=O)n(C3CC3)c2n1	/	/	/	-6%	-5%	/
Cc1cccc(N2CCN(C(=O)CCS(=O)(=O)c3ccc4c(c3)CC(=O)N4C)CC2C)c1 (stereo unspecified)	i	/	i	/	/	/
CC(C)=CCC[C@](C)(O[C@@H]1O[C@H](CO[C@@H]2O[C@H](CO)[C@@H](O)[C@H](O)[C@H]2O)[C@@H](O)[C@H](O)[C@H]1O)C1CC[C@]2(C)C1C(=O)CC1[C@@]3(C)CC[C@H](O[C@H]4O[C@@H](CO)[C@H](O)[C@@H](O)[C@@H]4O)C(C)(C)C3CC[C@]12C (stereo partly specified)	i	-43%	i	/	/	-11%
Cc1c(C(=O)Nc2nc(-c3ccccn3)cs2)oc2ccccc12	i	17%	?	/	/	23µM*
Oc1ccc(Br)cc1/C=N/n1c(COc2ccccc2)n[nH]c1=S	i	-10%	?	10µM*	?	?
O=C(Nc1c(Cl)ccc2nsnc12)c1ccco1	i	3%	i	1%	-7%[10 µM]	-4%
O=C(Nc1cccc(-c2nn[nH]n2)c1)c1csc2c1CCCC2	i	-5%	i	28%	-4%	1%
CC(C)CCn1c(O)c(N=NC(=O)c2ccco2)c2ccccc21	13µM*	-5%	i	-22%	-17%	15%
CCc1ccccc1NC(=O)Nc1c[nH]c(=O)[nH]c1=O	i	/	i	/	/	/
CCOC(=O)Nc1ccc2c(c1)N(C(=O)CCN1CCOCC1)c1ccccc1S2=O (stereo unspecified)	?	5.8µM*	?	-119%	?	10µM*
CC(C)C(=O)N(Cc1cc2ccccc2[nH]c1=O)C(C)C	16µM*	-9%	i	4%	-9%	-6%
COc1cccc(-c2ccc(=O)n(CC(=O)Nc3cc4c(cc3NC(C)=O)OCCO4)n2)c1	i	-6%	i	-9%	-6%	-1%
SMILES	KB-V1 MDR tox	SW480 rereplic	KB-3-1 cytotox	RORgamma inh	VP16 counter	MCF10A rerep
O=C(Nc1cccc(O)c1)c1cc(-c2ccco2)on1	i	7%	i	13µM*	?	11%
COc1ccccc1NC(=O)CN1CCN(C2c3ccccc3-c3ccccc32)CC1	i	?	?	?	?	5.8µM*
CCn1c(COc2cccc(C)c2C)nnc1SCC(=O)N1CCN(c2ccc(OC)cc2)CC1	2.3µM*	-6%	15µM*	11%	0.89µM*	3%
Cc1ccc(C(C2=C(O)CC(C)(C)CC2=O)C2C(=O)CC(C)(C)CC2=O)s1 (stereo unspecified)	i	?	i	12%	10%	23µM*
COc1ccc(NC(=O)c2nnn(CC(=O)Nc3ccc4c(c3)OCO4)c2N)c(OC)c1	i	-12%	i	10%	-2%	-1%
Cc1[nH]nc(-c2ccc(O)c(C)c2O)c1-c1cnn(-c2ccccc2)c1	16µM*	0%	i	-22%	-2%	77%
COc1cccc(CNC(=O)CN2C(=O)N(c3c(C)cccc3C)S(=O)(=O)c3ccccc32)c1OC	?	/	i	/	/	/
Cc1nc(-c2ccc(S(=O)(=O)N3CCN(c4cc(Cl)ccc4C)CC3)cc2)co1	i	/	i	/	/	/
CN(C)c1ccc(-c2c(-c3ccc4c(c3)OCO4)noc2-c2ccsc2)cn1	10µM*!	?	?	15%	-5%	?
CCCC[C@@H]1C[C@H]1C(NC(=O)c1ccco1)c1ccccc1C(F)(F)F (stereo partly specified)	/	/	/	29%	-13%	/
NS(=O)(=O)c1ccc(CCNCc2cc(Br)ccc2OCc2ccccc2F)cc1	i	?	i	-18%	13µM*	?
COC(=O)c1scc(-c2ccc(C)cc2)c1S(=O)(=O)Nc1cc(C)c(Cl)cc1OC	i	/	i	/	/	/
COc1ccc(NC(=O)c2ccc(-c3nc(CSc4ccc(C)cc4)c(C)o3)cc2)cc1Cl	?	/	i	/	/	/

Screens: PubChem, National Center for Advancing Translational Sciences (NCATS)
